esBAF inh = SWI/SNF esBAF complex inhibition. mouse ES cells, Bmi1-luciferase knock-in reporter, 24 h; 100% = twice the neutral-well signal. reporter increase, % at 12.5 µM. 2% of 350,000 active. AID 602393; in the data active means activation above about 40%; inconclusive means no clear call, values can overlap the other calls;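 further: 0% = median of the plate's neutral control wells and 100% = double that signal; a rise in the Bmi1 reporter signal indicates esBAF inhibition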
Glyco luc inh = blocks N-linked glycosylation in D54 reporter cells. D54 ERlucT glycosylation luciferase reporter, 24 h; percent of 100 nM tunicamycin response. reporter increase, % at 12.5 µM. 0.23% of 360,000 active;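 active means mean luciferase reporter signal, scaled so untreated is 0 and the glycosylation-blocking control 100, at or above a set limit in every replicate; inconclusive means mean reaches the limit but not every replicate does; inactive means mean below the limit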;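 further: luciferase carries N-glycosylation sites so blocking glycosylation raises the light; 0% = median of neutral control wells and 100% = median of 100 nM tunicamycin wells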
Wnt bcat act = activates Wnt/beta-catenin signaling in a reporter cell assay | activator, plate reader | activation, % at 9.35 µM | 1.2% of 300,000 active | AID 743398; in the data active means activation above about 30%, passing the limit was not always enough; inconclusive means no clear call, values can overlap the other calls;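 further: 0% = neutral control wells and 100% = positive control wells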
PfHsp90 set2 = inhibits growth of yeast expressing Plasmodium falciparum Hsp90; inhibition, % at 9.4 µM; 0.32% of 310,000 active; S. cerevisiae expressing PfHsp90, BacTiter-Glo ATP, 48 h; yeast lacking PDR1 and PDR3 efflux regulators;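 active means every replicate shows inhibition above about 80%, whatever the replicate mean, limit read from the data; inconclusive means mean inhibition reaches the set limit but some replicate falls short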;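 further: 0% = DMSO neutral controls and 100% = 20 µM radicicol positive controls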
Vif imaging = blocks HIV Vif function. inhibition, % at 7.49 µM. AID 602346. 0.35% of 340,000 active. HEK293T cells, Vif self-association by quenched fluorescence, imaging, 24 h; in the data active means inhibition above about 50%, passing the limit was not always enough; inconclusive means no clear call, values can overlap the other calls; inactive means below about 31%
MITF TRPM1 HTS = increases MITF-driven TRPM1 promoter luciferase signal; SK-MEL-5 TRPM1-promoter luciferase, 24 h; % of positive control, neutral wells = 0; 0.75% of 300,000 active; activation, % at 12.5 µM; AID 588334;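 active means mean activation of at least 80% with every replicate also reaching 80%; inconclusive means mean reaches 80% but some replicate falls short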;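 further: 0% = neutral control wells and 100% = parthenolide positive control wells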
* hit, by the source's call; u = inconclusive; x = not tested or not shown. Rows were chosen to be rich in hits. Some 3% of all compounds tested hit in one or more screens of this group.

SMILES	esBAF inh	Glyco luc inh	Wnt bcat act	PfHsp90 set2	Vif imaging	MITF TRPM1 HTS
C/C(=N\N1CCN(c2ccccc2)CC1)c1cccs1	9	0	7	-33	-3	33
O=C(CSc1nnc2ccccn12)N1CCc2ccccc2C1	52*	-1	x	3	8	35
O=C(Nc1ccc(C(=O)O)cc1)/C(=C\c1ccco1)NC(=O)c1ccc(Br)o1	-5	3	-3	-7	5	2
CC(C)c1cccc(-c2ccc3c(c2)S(=O)(=O)c2cccc(C(=O)NCc4ccccc4)c2C3=O)c1	-6	92*	-10	6	-2	-7
CNc1ccc(/C=C/C(=O)c2ccc(C)cc2)cc1[N+](=O)[O-]	x	20	-2	5	5	-2
C#CCOCCOCCOCCNc1nc(N2CCN(C(=O)Cn3cc(CCCN=C(N)N)nn3)CC2)nc(N2CCN(C(=O)[C@H]([C@@H](C)CC)n3cc(CCCCN)nn3)CC2)n1	-3	0	-2	-4	-2	1
O=C(Nc1nc(-c2ccc(F)cc2)cs1)C1CCCO1 (stereo not drawn)	x	0	45*	17	2	85*
Oc1ccccc1C1=Nc2nc3ccccc3n2C(c2ccccc2)C1 (stereo not drawn)	49*	-5	x	-9	x	67
CCC(C)NS(=O)(=O)c1ccc(OCC(=O)Nc2ccc3c(c2)OCO3)cc1 (stereo not drawn)	-1	-3	-7	8	0	-3
Cc1cccc(/C=C(\c2nc3ccccc3[nH]2)S(=O)(=O)c2ccccc2)c1	5	1	41*	13	23	-85
O=S(=O)(/N=C(/Nc1nc2ccccc2s1)c1ccccc1)c1ccccc1	66*	-1	50*	-21	8	51
Cc1ccc(N(C(=O)c2csnn2)C(C(=O)NC(C)(C)C)c2cccnc2)cc1 (stereo not drawn)	x	1	1	-10	0	0
CCCCSc1nc2c(cnn2-c2ccccc2)c(=O)n1N	x	-9	18	15	0	58
COc1ccc(-c2ccc3nccn3c2)cc1	45*	-2	-1	x	7	x
COc1ccc(/C=C2\CCn3c2nc2ccccc2c3=O)cc1OC	43*	0	x	7	-1	94*
COc1cccc(-n2cc3c(=O)n(C)c(=O)n(C)c3c2)c1	48*	6	x	-10	-6	18
NC(=O)c1ccccc1OCc1nc2ccccc2s1	16	-12	42*	-7	-2	55
CCN(C(=O)c1cc2c(=O)n3ccccc3nc2n1C)C1CCCCC1	38	-1	8	19	10	26
N#CCCCC#Cc1ccc2c(c1)COc1c3ccccc3nn1-2	-70	-22	8	-16	-6	-8
COc1ccc(-c2csc(C(O)c3cccc(OC)c3)n2)cc1 (stereo not drawn)	11	0	2	x	-23	x
Cc1ccc(/C=C2/SC(=S)N(C3CCCCC3)C2=O)o1	0	4	0	-53	1	4
O=C(Nc1ccc(Cl)cc1)OCc1ccccn1	77*	1	54*	x	-1	x
Cc1cccc(NC(=O)/C=C/c2cccs2)n1	20	-5	x	-6	-7	104*
O=C(Nc1ccc(-c2nc3ccccc3[nH]2)cc1)c1ccccc1NS(=O)(=O)c1ccc(F)cc1	x	2	x	-3	-2	5
CCN1C(=O)[C@@H]2[C@H](C1=O)[C@@H]1C[C@H]3C(=O)N(CC)C(=O)[C@H]3[C@@H]3C1=C(C(=O)N1C(=O)OC(=NCC4CC4)[C@]31C)[C@@H]2C	-7	2	-2	-11	7	-11
SMILES	esBAF inh	Glyco luc inh	Wnt bcat act	PfHsp90 set2	Vif imaging	MITF TRPM1 HTS
O=C(c1ccccc1)N1CCCC(C(=O)N2CCc3ccccc3C2)C1 (stereo not drawn)	0	-1	-4	19	-6	-6
CCOc1ccc(C(=O)N2CCCC2)cc1OC	0	0	34*	2	-6	-11
CC(C)Oc1ccc(C(=O)NCCCNC(=O)c2cccnc2)cc1	2	0	38*	1	-4	-3
CCCNC(=O)[C@@H]1[C@@H](CO)[C@@H]2Cn3c(ccc(C4=CCCCC4)c3=O)[C@H]1N2CC	-2	x	x	x	x	x
CCn1c2ccccc2c2cc(NC(=O)COC(=O)c3cc(S(N)(=O)=O)c(Cl)cc3Cl)ccc21	x	40*	-5	7	0	-4
CC(C)Nc1ccc(C(CC(N)=O)NC(=O)c2ccc(Br)cc2)cc1[N+](=O)[O-] (stereo not drawn)	-6	49*	-3	-2	x	45
CN=c1sc(C(=O)Nc2cccc(Cl)c2)cc(=O)n1C	1	31*	x	-2	-1	x
Cc1cc(N(CCO)CCO)ccc1N=Nc1cc(F)ccc1F	59*	0	-2	x	-2	69
CO[C@H]1CN(C)C(=O)c2cc(NC(=O)NC(C)C)ccc2OC[C@H](C)N(Cc2ccc(-c3ccccn3)cc2)C[C@@H]1C	142*	x	x	x	x	x
CCCCn1c(N)c(N(Cc2ccccc2OC)C(=O)CSCC(=O)Nc2ccc(C)cc2)c(=O)[nH]c1=O	2	0	-3	-19	4	5
COc1cccc(C2Nc3ccccc3C(=O)N2O)c1O (stereo not drawn)	u	1	x	7	15	2
COc1ccc(C(=O)NCCNc2nc3ccc(C)cc3cc2C#N)cc1	3	2	0	7	-2	9
Nc1ccc(-c2cnc(-c3ccc(N)cc3)nc2)cc1	-58	-13	x	x	77*	x
C[C@H]1CN([C@@H](C)CO)C(=O)c2cc(Br)cnc2O[C@@H]1CN(C)Cc1cccc(C(=O)O)c1	0	x	x	x	x	x
N/C(=N\OC(=O)c1cccc(Br)c1)c1ccc(Br)cc1	5	2	x	-31	23	3
COc1ccc2c(c1OC)C(=O)N(c1ccc(C)cc1)C2	39	-5	44*	1	-12	x
C[C@@H]1CN([C@@H](C)CO)C(=O)c2cc(NS(C)(=O)=O)ccc2O[C@@H]1CN(C)Cc1ccc(C(=O)O)cc1	-5	x	x	x	x	x
CC(/C=N/NC(=O)Cc1cccs1)=C\c1ccccc1	x	-1	x	15	17	124*
CC(c1ccco1)N(C(=O)c1ccccc1NS(=O)(=O)c1ccc(Cl)cc1)c1ccccn1 (stereo not drawn)	8	-3	-1	-5	1	-7
Brc1nc(-c2ccccc2)nc(-c2ccccc2)c1Br	-7	5	0	x	69*	x
COc1cc(O)cc2occ(-c3ccc(O)cc3)c(=O)c12	26	5	-1	-9	-18	18
Cc1ccc(-n2nc3ccc(NC(=O)C(C)C)cc3n2)cc1	100*	-13	-4	4	-1	111*
O=c1c2c(nc3n1CCCCC3)sc1c(O)c(Br)ccc12	-24	-10	11	x	-6	35
CC(=O)c1c(C)[nH]c(C(=O)OCC(=O)NCc2cccs2)c1C	55*	1	17	3	-2	19
CNC(=O)c1nn(-c2ccc(C)cc2)ccc1=O	0	2	-3	-10	8	-12
OCC1OC(n2cnc3ccccc32)CC1O (stereo not drawn)	x	1	0	-2	-4	3
O=C(N/N=C/c1coc2ccc(Cl)cc2c1=O)c1ccc(O)cc1	8	-6	0	49	-5	-13
Nc1c(-c2ccc(Cl)cc2)cnn1-c1cc(C(F)(F)F)cc(C(F)(F)F)c1	0	-2	0	-21	-11	1
